Assay results as given in article doi:10.1101/2024.03.05.583629.

Molecular target: pT7_6His-AlfaTag-HOXD13 (human, UniProt P35453 263-343)
Assay: PADIT-seq
Settings: dsDNA, one strand shown

Chain of pT7_6His-AlfaTag-HOXD13 (P35453 263-343): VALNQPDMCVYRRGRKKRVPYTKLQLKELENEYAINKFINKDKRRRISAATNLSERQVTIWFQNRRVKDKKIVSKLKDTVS

Going from “CTCGAGGATATCAAGATCTGGCCTCGGCTTTTTAACAGGAACCTCTAGCTAGCCGACTCACTATAGGGATAATCGCCCTGAGCAAAGACC” to “CTCGAGGATATCAAGATCTGGCCTCGGCTTAATAAAAGGAACCTCTAGCTAGCCGACTCACTATAGGGATAATCGCCCTGAGCAAAGACC”, the binding signal rises from 2.05 ± 0.0793 log2FC to 2.67 ± 0.0794 log2FC.

Compared with “CTCGAGGATATCAAGATCTGGCCTCGGCATGATAAAAGGAACCTCTAGCTAGCCGACTCACTATAGGGATAATCGCCCTGAGCAAAGACC”, “CTCGAGGATATCAAGATCTGGCCTCGGCTTCATAAAAGGAACCTCTAGCTAGCCGACTCACTATAGGGATAATCGCCCTGAGCAAAGACC” is higher in binding signal: 1.61 ± 0.0749 log2FC for the first, 2.49 ± 0.0838 log2FC for the second.

Compared with “CTCGAGGATATCAAGATCTGGCCTCGGCATTTTATGGGGAACCTCTAGCTAGCCGACTCACTATAGGGATAATCGCCCTGAGCAAAGACC”, “CTCGAGGATATCAAGATCTGGCCTCGGCTAATTAAAAGGAACCTCTAGCTAGCCGACTCACTATAGGGATAATCGCCCTGAGCAAAGACC” is lower in binding signal: 3.25 ± 0.0762 log2FC for the first, 2.92 ± 0.0818 log2FC for the second.

First: CTCGAGGATATCAAGATCTGGCCTCGGCGTTTTATGGGGAACCTCTAGCTAGCCGACTCACTATAGGGATAATCGCCCTGAGCAAAGACC
Second: CTCGAGGATATCAAGATCTGGCCTCGGCATTTTAAATGGAACCTCTAGCTAGCCGACTCACTATAGGGATAATCGCCCTGAGCAAAGACC
The binding signal of the first is higher: 3.21 ± 0.0773 log2FC for the first, 1.82 ± 0.0848 log2FC for the second.

Going from “CTCGAGGATATCAAGATCTGGCCTCGGCTTTTTACCGGGAACCTCTAGCTAGCCGACTCACTATAGGGATAATCGCCCTGAGCAAAGACC” to “CTCGAGGATATCAAGATCTGGCCTCGGCATTTTACGAGGAACCTCTAGCTAGCCGACTCACTATAGGGATAATCGCCCTGAGCAAAGACC”, the binding signal rises from 0.978 ± 0.0873 log2FC to 3.41 ± 0.0937 log2FC.

First: CTCGAGGATATCAAGATCTGGCCTCGGCGCGCATGCGGGAACCTCTAGCTAGCCGACTCACTATAGGGATAATCGCCCTGAGCAAAGACC
Second: CTCGAGGATATCAAGATCTGGCCTCGGCTCGCTAAAAGGAACCTCTAGCTAGCCGACTCACTATAGGGATAATCGCCCTGAGCAAAGACC
The binding signal of the first is lower: -0.957 ± 0.123 log2FC for the first, 0.138 ± 0.111 log2FC for the second.

First: CTCGAGGATATCAAGATCTGGCCTCGGCTTTTTAATTGGAACCTCTAGCTAGCCGACTCACTATAGGGATAATCGCCCTGAGCAAAGACC
Second: CTCGAGGATATCAAGATCTGGCCTCGGCATTTTAGCGGGAACCTCTAGCTAGCCGACTCACTATAGGGATAATCGCCCTGAGCAAAGACC
The binding signal of the first is higher: 2.41 ± 0.0904 log2FC for the first, 0.146 ± 0.1 log2FC for the second.

Going from “CTCGAGGATATCAAGATCTGGCCTCGGCCGCTATCGCGGAACCTCTAGCTAGCCGACTCACTATAGGGATAATCGCCCTGAGCAAAGACC” to “CTCGAGGATATCAAGATCTGGCCTCGGCGAGATAAAAGGAACCTCTAGCTAGCCGACTCACTATAGGGATAATCGCCCTGAGCAAAGACC”, the binding signal rises from -0.806 ± 0.119 log2FC to 0.43 ± 0.0919 log2FC.

Going from “CTCGAGGATATCAAGATCTGGCCTCGGCAAACCACGCGGAACCTCTAGCTAGCCGACTCACTATAGGGATAATCGCCCTGAGCAAAGACC” to “CTCGAGGATATCAAGATCTGGCCTCGGCTTTTTAAAAGGAACCTCTAGCTAGCCGACTCACTATAGGGATAATCGCCCTGAGCAAAGACC”, the binding signal rises from -0.989 ± 0.132 log2FC to 2.52 ± 0.0678 log2FC.

First: CTCGAGGATATCAAGATCTGGCCTCGGCCTTTTAGTCGGAACCTCTAGCTAGCCGACTCACTATAGGGATAATCGCCCTGAGCAAAGACC
Second: CTCGAGGATATCAAGATCTGGCCTCGGCGTGCTAAAAGGAACCTCTAGCTAGCCGACTCACTATAGGGATAATCGCCCTGAGCAAAGACC
The binding signal of the first is lower: -0.369 ± 0.0988 log2FC for the first, -0.142 ± 0.0902 log2FC for the second.

Compared with “CTCGAGGATATCAAGATCTGGCCTCGGCTTTTTAAGAGGAACCTCTAGCTAGCCGACTCACTATAGGGATAATCGCCCTGAGCAAAGACC”, “CTCGAGGATATCAAGATCTGGCCTCGGCATTTTAGTGGGAACCTCTAGCTAGCCGACTCACTATAGGGATAATCGCCCTGAGCAAAGACC” is lower in binding signal: 2.84 ± 0.0822 log2FC for the first, 1.61 ± 0.0939 log2FC for the second.

Going from “CTCGAGGATATCAAGATCTGGCCTCGGCCTTTTACTGGGAACCTCTAGCTAGCCGACTCACTATAGGGATAATCGCCCTGAGCAAAGACC” to “CTCGAGGATATCAAGATCTGGCCTCGGCGGTGTAAAAGGAACCTCTAGCTAGCCGACTCACTATAGGGATAATCGCCCTGAGCAAAGACC”, the binding signal falls from 2.53 ± 0.0719 log2FC to 0.668 ± 0.0814 log2FC.

Compared with “CTCGAGGATATCAAGATCTGGCCTCGGCGGATTAAAAGGAACCTCTAGCTAGCCGACTCACTATAGGGATAATCGCCCTGAGCAAAGACC”, “CTCGAGGATATCAAGATCTGGCCTCGGCGTTTTATGTGGAACCTCTAGCTAGCCGACTCACTATAGGGATAATCGCCCTGAGCAAAGACC” is higher in binding signal: 1.17 ± 0.076 log2FC for the first, 2.96 ± 0.0773 log2FC for the second.

First: CTCGAGGATATCAAGATCTGGCCTCGGCCGTTTAAAAGGAACCTCTAGCTAGCCGACTCACTATAGGGATAATCGCCCTGAGCAAAGACC
Second: CTCGAGGATATCAAGATCTGGCCTCGGCTAGATAAAAGGAACCTCTAGCTAGCCGACTCACTATAGGGATAATCGCCCTGAGCAAAGACC
The binding signal of the first is higher: 1.9 ± 0.069 log2FC for the first, 0.188 ± 0.107 log2FC for the second.

“CTCGAGGATATCAAGATCTGGCCTCGGCTTTTTAAAGGGAACCTCTAGCTAGCCGACTCACTATAGGGATAATCGCCCTGAGCAAAGACC” and “CTCGAGGATATCAAGATCTGGCCTCGGCCAAATAAAAGGAACCTCTAGCTAGCCGACTCACTATAGGGATAATCGCCCTGAGCAAAGACC” are within error of each other in binding signal: 2.54 ± 0.0796 log2FC for the first, 2.65 ± 0.0828 log2FC for the second.

Compared with “CTCGAGGATATCAAGATCTGGCCTCGGCTGATTAAAAGGAACCTCTAGCTAGCCGACTCACTATAGGGATAATCGCCCTGAGCAAAGACC”, “CTCGAGGATATCAAGATCTGGCCTCGGCGCTCTAAAAGGAACCTCTAGCTAGCCGACTCACTATAGGGATAATCGCCCTGAGCAAAGACC” is lower in binding signal: 1.86 ± 0.0796 log2FC for the first, 0.0795 ± 0.0859 log2FC for the second.

Going from “CTCGAGGATATCAAGATCTGGCCTCGGCCTTTTAACTGGAACCTCTAGCTAGCCGACTCACTATAGGGATAATCGCCCTGAGCAAAGACC” to “CTCGAGGATATCAAGATCTGGCCTCGGCTTTTTATAGGGAACCTCTAGCTAGCCGACTCACTATAGGGATAATCGCCCTGAGCAAAGACC”, the binding signal rises from 1.7 ± 0.0719 log2FC to 3.37 ± 0.0926 log2FC.

First: CTCGAGGATATCAAGATCTGGCCTCGGCTTTTTAGCTGGAACCTCTAGCTAGCCGACTCACTATAGGGATAATCGCCCTGAGCAAAGACC
Second: CTCGAGGATATCAAGATCTGGCCTCGGCCCTCTAAAAGGAACCTCTAGCTAGCCGACTCACTATAGGGATAATCGCCCTGAGCAAAGACC
The binding signal of the first is lower: -0.298 ± 0.114 log2FC for the first, 0.681 ± 0.104 log2FC for the second.

Going from “CTCGAGGATATCAAGATCTGGCCTCGGCTGTCTAAAAGGAACCTCTAGCTAGCCGACTCACTATAGGGATAATCGCCCTGAGCAAAGACC” to “CTCGAGGATATCAAGATCTGGCCTCGGCGGAATAAAAGGAACCTCTAGCTAGCCGACTCACTATAGGGATAATCGCCCTGAGCAAAGACC”, the binding signal rises from -0.572 ± 0.102 log2FC to 0.87 ± 0.0838 log2FC.

With “CTCGAGGATATCAAGATCTGGCCTCGGCTAGTTAAAAGGAACCTCTAGCTAGCCGACTCACTATAGGGATAATCGCCCTGAGCAAAGACC” the binding signal was 2.53 ± 0.0756 log2FC.
